Consider four compounds from PubChem BioAssay.

Calls of active or inactive are those of the source.

Test [1] in a line: optical density shifts of acrAB sulA E. coli – strain DRC41, OD650, 48 h, E. coli filamentation inducer project, primary screen (AID 1152).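 Also: E. coli MC1000 strain DRC41 lacking acrAB efflux pump and sulA.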 The settings on record: higher = more signal, called active from +8 up or from −8 down.
Test [2] in a line: probe aLefty1 binding on compound microarray – biochemical, small-molecule microarray, 635/667 nm fluorescence, primary screen (AID 1153).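 Also: score merges spot fluorescence with signal-to-noise ratio from the scanned slide images.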 The settings on record: higher = more signal.
Test [3] in a line: plasmodial surface anion channel blockers, osmotic lysis – cell-based, P. falciparum Indochina, OD700, 1 h, primary screen (AID 1154). The settings on record: P. falciparum Indochina infected RBC osmotic lysis, higher = more signal, called active from +8 up or from −8 down.
A short description of test [4]: plasmodial surface anion channel blockers, osmotic lysis – cell-based, P. falciparum Indochina, OD700, 2 h, primary screen (AID 1155).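 Also: lysis reports solute entry through the parasite surface anion channel PSAC.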 The following applies: P. falciparum Indochina infected erythrocytes, higher = more signal, called active from +8 up or from −8 down.
Test [5] is described as follows: changes in parasitized red cell lysis, either direction – P. falciparum Indochina, OD700, 3 h, PSAC antagonist project, primary screen (AID 1156). The following applies: P. falciparum-infected erythrocytes, osmotic lysis, higher = more signal, called active from +8 up or from −8 down.
Test [6] is described as follows: plasmodial surface anion channel blockers, osmotic lysis – cell-based, P. falciparum Indochina, OD700, 18 h, primary screen (AID 1157). The settings on record: P. falciparum Indochina infected erythrocytes, osmotic lysis OD700, 18 h; higher = more signal, called active from +8 up or from −8 down.
A short description of test [7]: S6 kinase pathway phospho-S6 level changes – cell-based, A549, cytoblot, luminescence, serum-stimulated, primary screen (AID 1158).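 Also: serum-stimulated A549 lung adenocarcinoma cells; signal is phosphorylated S6 detected by cytoblot immunostaining with HRP secondary.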 The following applies: 5 h, higher = more signal.
For test [8], the target named is NADPH oxidase 2 (Homo sapiens) (UniProt P04839). In words: compounds shifting NOX2 Amplex Red fluorescence – cell-based, HEK293-NOX2, PMA-stimulated, NOX inhibitor project, primary screen (AID 1159). Also: test concentration not given here. The settings on record: 45 min, higher = more signal, called active from +8 up or from −8 down.
Sequence of NADPH oxidase 2 (Homo sapiens) (P04839 whole entry, looked up): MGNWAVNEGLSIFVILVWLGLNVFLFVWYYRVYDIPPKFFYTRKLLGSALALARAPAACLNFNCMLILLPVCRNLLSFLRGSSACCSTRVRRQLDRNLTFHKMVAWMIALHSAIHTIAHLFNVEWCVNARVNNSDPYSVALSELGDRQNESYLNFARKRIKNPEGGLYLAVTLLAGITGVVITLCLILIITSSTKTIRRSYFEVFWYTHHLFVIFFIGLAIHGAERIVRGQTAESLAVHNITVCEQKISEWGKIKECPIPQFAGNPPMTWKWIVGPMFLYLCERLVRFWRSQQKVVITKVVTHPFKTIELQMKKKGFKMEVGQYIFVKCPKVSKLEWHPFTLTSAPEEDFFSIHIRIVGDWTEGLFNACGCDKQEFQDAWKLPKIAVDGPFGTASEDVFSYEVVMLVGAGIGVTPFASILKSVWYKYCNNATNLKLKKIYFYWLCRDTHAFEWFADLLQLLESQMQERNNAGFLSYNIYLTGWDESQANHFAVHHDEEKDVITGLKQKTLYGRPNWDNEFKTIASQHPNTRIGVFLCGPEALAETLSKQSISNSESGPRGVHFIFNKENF
The target in test [9] is NADPH oxidase 4 (Homo sapiens) (UniProt Q9NPH5). Put plainly: compounds shifting NOX4 Amplex Red fluorescence – cell-based, HEK293-NOX4, tetracycline-induced, NOX inhibitor project, primary screen (AID 1160). The following applies: HEK293-NOX4, Amplex Red H2O2 fluorescence, 45 min; higher = more signal, called active from +8 up or from −8 down.
Sequence of NADPH oxidase 4 (Homo sapiens) (Q9NPH5 whole entry, looked up): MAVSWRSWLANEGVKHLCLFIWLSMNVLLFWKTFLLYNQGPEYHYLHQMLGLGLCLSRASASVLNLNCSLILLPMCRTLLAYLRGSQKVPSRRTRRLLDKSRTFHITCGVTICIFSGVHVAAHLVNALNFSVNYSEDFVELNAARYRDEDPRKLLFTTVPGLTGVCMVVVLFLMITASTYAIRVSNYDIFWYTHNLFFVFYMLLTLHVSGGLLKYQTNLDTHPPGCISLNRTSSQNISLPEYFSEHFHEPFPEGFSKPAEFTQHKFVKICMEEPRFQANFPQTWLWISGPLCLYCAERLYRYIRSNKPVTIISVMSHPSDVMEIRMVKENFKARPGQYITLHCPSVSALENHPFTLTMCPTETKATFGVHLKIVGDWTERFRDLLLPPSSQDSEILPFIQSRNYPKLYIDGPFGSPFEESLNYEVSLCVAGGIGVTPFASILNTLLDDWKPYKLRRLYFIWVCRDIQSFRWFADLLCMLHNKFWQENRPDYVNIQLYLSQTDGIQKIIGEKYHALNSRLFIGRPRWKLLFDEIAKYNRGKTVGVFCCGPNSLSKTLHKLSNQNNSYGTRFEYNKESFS
Test [10] addresses NADPH oxidase 5 (Homo sapiens) (UniProt Q96PH1). In words: compounds shifting NOX5 Amplex Red fluorescence – cell-based, HEK293-NOX5, NOX inhibitor project, primary screen (AID 1161). The settings on record: HEK293-NOX5, ionomycin, 45 min, higher = more signal.
Test [11] in a line: compound effects on lung adenocarcinoma cell viability – A549, calcein-AM fluorescence, 48 h, basal, profiling panel (AID 1162). Also: test concentration not given here. The settings on record: higher = more signal.
Test [12] can be described thus: compound effects on differentiated 3T3-L1 adipocyte viability – cell-based, 3T3-L1 adipocytes, calcein-AM fluorescence, 48 h, basal, profiling panel (AID 1163). Also: test concentration not given here. The following applies: 3T3-L1 adipocytes viability, higher = more signal.
The nature of test [13]: compound effects on hepatocellular carcinoma cell viability – HepG2, calcein-AM fluorescence, 48 h, basal, profiling panel (AID 1164). Also: test concentration not given here. The settings on record: higher = more signal.
Test [14] can be described thus: compound effects on multiple myeloma cell viability – MM1S, calcein-AM fluorescence, 48 h, basal, profiling panel (AID 1165).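 Also: viability of MM1S multiple myeloma cells under basal unstimulated conditions; test concentration not given here.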 The following applies: higher = more signal.
Test [15] can be described thus: calcein-AM signal in unstimulated myeloma cells – cell-based, calcein-AM fluorescence, 48 h, PK04 Diversity Set, profiling panel (AID 1166).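 Also: cells grown under basal conditions without added stimulus; test concentration not given here.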 The following applies: RPMI8226 myeloma viability, higher = more signal.
Test [16] in a line: JC-1 mitochondrial signal, unstimulated HepG2 cells – cell-based, JC-1 fluorescence, 24 h, 100 nL compound, profiling panel (AID 1167). Also: test concentration not given here. The settings on record: HepG2 mitochondrial potential, higher = more signal.
The nature of test [17]: JC-1 mitochondrial signal, unstimulated adipocytes – cell-based, JC-1 fluorescence, 3T3-L1 adipocytes, 24 h, 100 nL compound, profiling panel (AID 1168). Also: test concentration not given here. The following applies: JC-1 mitochondrial fluorescence, higher = more signal, called active from +8 up or from −8 down.
Test [18] in a line: JC-1 mitochondrial signal, unstimulated myeloma cells – cell-based, JC-1 fluorescence, RPMI8226, 24 h, 100 nL compound, profiling panel (AID 1169). Also: test concentration not given here. The settings on record: JC-1 mitochondrial potential fluorescence, higher = more signal.
A short description of test [19]: JC-1 mitochondrial signal, unstimulated MM1S myeloma – cell-based, JC-1 fluorescence, 24 h, 100 nL compound, profiling panel (AID 1170). Also: test concentration not given here. The settings on record: MM1S mitochondrial potential, higher = more signal.
Test [20] in a line: resazurin metabolic signal in A549 cells – cell-based, resazurin fluorescence, 24 h, PK04 Diversity Set, profiling panel (AID 1171). Also: test concentration not given here. The following applies: A549 viability, higher = more signal, called active from +8 up or from −8 down.

Sequence of NADPH oxidase 5 (Homo sapiens) (Q96PH1 whole entry, looked up): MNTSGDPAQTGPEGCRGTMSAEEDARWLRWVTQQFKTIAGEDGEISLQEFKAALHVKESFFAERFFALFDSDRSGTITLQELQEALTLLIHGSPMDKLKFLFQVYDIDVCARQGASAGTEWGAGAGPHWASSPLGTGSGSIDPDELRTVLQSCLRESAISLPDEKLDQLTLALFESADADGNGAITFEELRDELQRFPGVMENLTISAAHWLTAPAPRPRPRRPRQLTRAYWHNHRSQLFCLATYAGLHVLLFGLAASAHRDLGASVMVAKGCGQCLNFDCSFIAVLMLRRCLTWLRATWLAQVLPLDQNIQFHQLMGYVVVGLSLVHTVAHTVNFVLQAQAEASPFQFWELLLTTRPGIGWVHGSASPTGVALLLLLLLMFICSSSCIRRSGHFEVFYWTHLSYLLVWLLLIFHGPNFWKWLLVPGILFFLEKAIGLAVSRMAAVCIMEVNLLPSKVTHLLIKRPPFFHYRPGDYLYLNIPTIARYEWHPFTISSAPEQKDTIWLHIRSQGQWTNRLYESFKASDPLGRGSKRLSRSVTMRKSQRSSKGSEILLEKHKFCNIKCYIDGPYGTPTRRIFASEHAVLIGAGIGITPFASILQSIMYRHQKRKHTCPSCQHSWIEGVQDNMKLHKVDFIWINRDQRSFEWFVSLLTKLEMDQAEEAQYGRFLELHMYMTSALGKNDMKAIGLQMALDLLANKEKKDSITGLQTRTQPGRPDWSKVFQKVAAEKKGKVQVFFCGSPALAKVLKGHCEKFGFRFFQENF

As for `O=C1N[C@@H](Cc2ccccc2)C(=O)N2[C@@H]1C[C@@H](C(=O)O)[C@H]2c1cccc(OCCO)c1`, the z-score in test [1] is 0.931 (inactive); in [3], 6.39 (inactive); in test [4], 1.12 (inactive); in [5], -2.03 (inactive); in test [6], 0.375 (inactive); in test [7], 1.17. For the same compound, the z-score in test [8] was -2.21 (inactive); in test [9] it was -2.89 (inactive); in test [10], -0.102; in test [11], 0.432; in test [12], -0.732; in [13], -0.0202. Moreover, the z-score was -2.61 in test [14]; 0.358 in test [15]; 1.3 in [16]; -1.49 (inactive) in [17]; 0.448 in test [18]; -1.19 in [19]. The z-score in [20] is 2.99 (inactive). In test [2], this compound displayed a composite z-score of 0.0903.

For `OCCCC1=CC(c2cccs2)N(Cc2cc3c(cc2Br)OCO3)CC1` (stereo not given), the z-score is -1.3 (inactive) in test [1]; 5.53 (inactive) in test [3]; 0.887 (inactive) in [4]; -0.281 (inactive) in test [5]; 0.625 (inactive) in test [6]; -0.684 in [7]. In addition, the z-score in test [8] is -0.283 (inactive); in [9] it was -0.294 (inactive); in test [10], -0.768; in test [11] it was -0.433; in test [12], 1.03; in test [13], 0.145. For the same compound, the z-score was -1.44 in test [14]; -1.52 in [15]; -0.578 in test [16]; -0.359 (inactive) in test [17]; -0.707 in [18]; -0.145 in test [19]. Also, the z-score in test [20] is -0.178 (inactive). In test [2], this compound came in with a composite z-score of 0.187.

As for `C=CCNC(=O)[C@H]1[C@@H]2C(=O)O[C@@H](c3ccccc3)[C@@H](c3ccccc3)N2[C@@H](c2ccccc2OCCO)[C@]12C(=O)Nc1ccc(C#CCCO)cc12`, the z-score in test [1] was -0.849 (inactive); in [3], 9.4 (active); in [4], 1.75 (inactive); in test [5], -0.56 (inactive); in [6], 0.982 (inactive); in test [7], 0.0418. Besides, the z-score was 1.76 (inactive) in test [8]; -0.546 (inactive) in test [9]; 1.93 in test [10]; 0.126 in test [11]; 1.04 in test [12]; -0.543 in [13]. Besides, the z-score in test [14] was -2.03; in [15] it was -1.91; in test [16] it was -0.651; in test [17], -0.936 (inactive); in test [18] it was -0.953; in test [19], -0.31. Besides, the z-score in [20] was -0.685 (inactive). In test [2], this compound registered a composite z-score of -0.133.

Consider `O=C1C2C=CC(C(O)c3cc(C(F)(F)F)cc(C(F)(F)F)c3)N(n3cnnc3)C2C(=O)N1Cc1ccccc1` (stereo not given), for which the z-score in [1] was -0.546 (inactive); in [3], 1.56 (inactive); in [4], 1.11 (inactive); in test [5], 1.69 (inactive); in test [6], 0.833 (inactive); in test [7], -0.241. The z-score is -0.497 (inactive) in test [8]; -0.889 (inactive) in test [9]; -0.379 in [10]; -0.416 in test [11]; 0.649 in test [12]; -0.167 in [13]. The z-score in test [14] is 0.0347; in test [15], -1.41; in test [16] it was -0.605; in test [17] it was -1.62 (inactive); in test [18], 0.11; in test [19], 0.914. Moreover, in [20], the z-score was -0.226 (inactive). Further, in test [2], the composite z-score was determined as 0.197.
